Where a name gives a salt, the structure may show the parent alone.
How the values were obtained:
[1] = system: RIVA; assay: growth inhibition by drug plus 177Lu-lilotomab satetraxetan (1 - RLU/untreated control) (fraction); higher = stronger inhibition; conditions: 177Lu-lilotomab satetraxetan 0.5 ug/ml
How it was run: (§1)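 Plates pre-printed with the Selleck Cambridge Cancer Compound library at 10/100 nM (RIVA) or 10/1,000 nM (U-2932) received 3,000 cells/well. These cells had been washed after 18 h untreated or with a radiolabelled anti-CD37 antibody conjugate (~600 MBq/mg; 0.5 µg/ml RIVA, 1 µg/ml U-2932). Growth inhibition was obtained from RealTime-Glo luminescence in relation to untreated no-drug wells. Each daily read from day 3, taken after 1 h at 37°C, was converted as 1 − RLU/mean of 48 such wells per plate.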

[2] = system: U-2932; assay: growth inhibition by drug alone (1 - RLU/untreated control) (fraction); higher = stronger inhibition; conditions: 177Lu-lilotomab satetraxetan 0 ug/ml
How it was run: as §1

[3] = system: RIVA; assay: as above; conditions: 177Lu-lilotomab satetraxetan 0 ug/ml
How it was run: as §1

[4] = system: U-2932; assay: growth inhibition by drug plus 177Lu-lilotomab satetraxetan (1 - RLU/untreated control) (fraction); higher = stronger inhibition; conditions: 177Lu-lilotomab satetraxetan 1 ug/ml
How it was run: as §1

Structure (SMILES) | growth inhibition by drug plus 177Lu-lilotomab satetraxetan ([1]; 100 nM, time (day): 5) | growth inhibition by drug plus 177Lu-lilotomab satetraxetan ([1]; 100 nM, time (day): 6) | growth inhibition by drug alone ([2]; 10 nM, time (day): 3) | growth inhibition by drug alone ([2]; 10 nM, time (day): 4) | growth inhibition by drug alone ([2]; 10 nM, time (day): 5) | growth inhibition by drug alone ([2]; 10 nM, time (day): 6) | growth inhibition by drug alone ([2]; 1000 nM, time (day): 3) | growth inhibition by drug alone ([2]; 1000 nM, time (day): 4) | growth inhibition by drug alone ([2]; 1000 nM, time (day): 5) | growth inhibition by drug alone ([2]; 1000 nM, time (day): 6) | growth inhibition by drug alone ([3]; 10 nM, time (day): 3) | growth inhibition by drug alone ([3]; 10 nM, time (day): 4) | growth inhibition by drug alone ([3]; 10 nM, time (day): 5) | growth inhibition by drug alone ([3]; 10 nM, time (day): 6) | growth inhibition by drug alone ([3]; 100 nM, time (day): 3) | growth inhibition by drug alone ([3]; 100 nM, time (day): 4) | growth inhibition by drug alone ([3]; 100 nM, time (day): 5) | growth inhibition by drug alone ([3]; 100 nM, time (day): 6) | growth inhibition by drug plus 177Lu-lilotomab satetraxetan ([4]; 10 nM, time (day): 3) | growth inhibition by drug plus 177Lu-lilotomab satetraxetan ([4]; 10 nM, time (day): 4) | growth inhibition by drug plus 177Lu-lilotomab satetraxetan ([4]; 10 nM, time (day): 5) | growth inhibition by drug plus 177Lu-lilotomab satetraxetan ([4]; 10 nM, time (day): 6) | growth inhibition by drug plus 177Lu-lilotomab satetraxetan ([4]; 1000 nM, time (day): 3) | growth inhibition by drug plus 177Lu-lilotomab satetraxetan ([4]; 1000 nM, time (day): 4) | growth inhibition by drug plus 177Lu-lilotomab satetraxetan ([4]; 1000 nM, time (day): 5) | growth inhibition by drug plus 177Lu-lilotomab satetraxetan ([4]; 1000 nM, time (day): 6) | growth inhibition by drug plus 177Lu-lilotomab satetraxetan ([1]; 10 nM, time (day): 3) | growth inhibition by drug plus 177Lu-lilotomab satetraxetan ([1]; 10 nM, time (day): 4) | growth inhibition by drug plus 177Lu-lilotomab satetraxetan ([1]; 10 nM, time (day): 5) | growth inhibition by drug plus 177Lu-lilotomab satetraxetan ([1]; 10 nM, time (day): 6) | growth inhibition by drug plus 177Lu-lilotomab satetraxetan ([1]; 100 nM, time (day): 3) | growth inhibition by drug plus 177Lu-lilotomab satetraxetan ([1]; 100 nM, time (day): 4)
COc1cc2nc(N3CCCN(C)CC3)nc(NC3CCN(Cc4ccccc4)CC3)c2cc1OC | 0.569 | 0.565 |  |  |  |  |  |  |  |  |  |  |  |  |  |  |  |  |  |  |  |  |  |  |  |  |  |  |  |  |  | 
Cc1ccc(F)c(NC(=O)Nc2ccc(-c3cccc4[nH]nc(N)c34)cc2)c1 [Linifanib (ABT-869)] | 0.546 | 0.517 | 0.0297 | 0.0175 | -0.00657 | 0.043 | 0.133 | 0.146 | 0.103 | 0.0811 | -0.11 | -0.109 | -0.157 | -0.289 | 0.0372 | 0.000859 | -0.0495 | -0.102 | 0.0166 | 0.0206 | 0.0473 | 0.197 | 0.0768 | 0.108 | 0.147 | 0.253 | 0.454 | 0.546 | 0.574 | 0.585 | 0.515 | 0.54
COc1ccc2c(c1)CCC1C2CCC2(C)C(NCCCCCCN3C(=O)C=CC3=O)CCC12 (stereo not drawn) | 0.571 | 0.58 | 0.079 | 0.0406 | 0.0171 | -0.0318 | -0.0546 | 0.0273 | -0.0312 | -0.361 | -0.042 | -0.062 | -0.0736 | -0.13 | -0.374 | -0.291 | -0.321 | -0.444 | 0.00613 | 0.0631 | 0.103 | 0.161 | -0.0126 | 0.0436 | 0.0468 | 0.107 | 0.506 | 0.561 | 0.586 | 0.598 | 0.502 | 0.567
CN(C)CCOc1ccc(-c2nc(-c3ccncc3)c(-c3ccc4c(c3)CC/C4=N\O)[nH]2)cc1 | 0.378 | 0.441 | -0.0248 | -0.0722 | -0.0892 | 0.0453 | 0.104 | 0.0148 | 0.0221 | 0.134 | -0.226 | -0.183 | -0.167 | -0.14 | -0.788 | -0.651 | -0.644 | -0.615 | -0.0652 | -0.0236 | 0.0668 | 0.196 | 0.124 | 0.0207 | 0.0638 | 0.259 | 0.358 | 0.494 | 0.536 | 0.556 | -0.0096 | 0.315
CN(Cc1cnc2nc(N)nc(N)c2n1)c1ccc(C(=O)N[C@@H](CCC(=O)O)C(=O)O)cc1 [Abitrexate (Methotrexate)] | 0.483 | 0.457 | -0.0461 | -0.0435 | -0.0522 | -0.0907 | 0.866 | 0.93 | 0.956 | 0.968 | -0.206 | -0.255 | -0.282 | -0.39 | -0.038 | -0.184 | -0.173 | -0.287 | -0.123 | -0.083 | -0.0233 | 0.0372 | 0.851 | 0.924 | 0.957 | 0.972 | 0.364 | 0.489 | 0.508 | 0.521 | 0.452 | 0.49
C[C@]12CC[C@@H]3c4ccc(O)cc4CC[C@H]3[C@@H]1CC[C@@H]2O [Estradiol] | 0.607 | 0.585 | 0.0973 | 0.0727 | -0.00691 | -0.0255 | 0.0487 | 0.0434 | -0.00409 | -0.0239 | 0.262 | 0.163 | 0.098 | -0.022 | 0.0522 | 0.0345 | -0.0106 | -0.0996 | 0.0604 | 0.113 | 0.146 | 0.26 | 0.0789 | 0.106 | 0.106 | 0.215 | 0.509 | 0.574 | 0.594 | 0.601 | 0.584 | 0.611
Cn1nnc2c(C(N)=O)ncn2c1=O [Temozolomide] | 0.53 | 0.509 | 0.0892 | 0.0648 | -0.0333 | -0.0967 | -0.0354 | 0.0378 | -0.0162 | -0.101 | 0.0977 | 0.0337 | -0.0714 | -0.291 | 0.0972 | 0.055 | 0.0367 | -0.03 | 0.00136 | 0.0294 | 0.0193 | 0.0893 | -0.0214 | 0.119 | 0.126 | 0.194 | 0.398 | 0.513 | 0.538 | 0.549 | 0.493 | 0.527
Cc1ccc(C(=O)N(CCCN)[C@@H](c2nc3cc(Cl)ccc3c(=O)n2Cc2ccccc2)C(C)C)cc1 | 0.971 | 0.979 | 0.446 | 0.424 | 0.379 | 0.372 | 0.959 | 0.968 | 0.972 | 0.977 | 0.202 | 0.194 | 0.075 | -0.26 | 0.918 | 0.931 | 0.939 | 0.943 | 0.393 | 0.409 | 0.426 | 0.465 | 0.965 | 0.973 | 0.98 | 0.984 | 0.652 | 0.647 | 0.659 | 0.655 | 0.94 | 0.962
Cc1ccc(NC(=O)c2ccc(CN3CCN(C)CC3)cc2)cc1Nc1nccc(-c2cccnc2)n1 [Imatinib (Gleevec)] | 0.462 | 0.483 | 0.114 | 0.0795 | 0.0573 | -0.108 | -0.0113 | -0.0535 | -0.0116 | -0.0612 | -0.0508 | -0.0897 | -0.292 | -0.626 | -0.513 | -0.311 | -0.289 | -0.464 | -0.0306 | 0.0247 | 0.124 | 0.134 | -0.0872 | -0.0527 | 0.073 | 0.171 | 0.424 | 0.545 | 0.568 | 0.595 | 0.301 | 0.444
CC(C)C(=O)Nc1ccc([N+](=O)[O-])c(C(F)(F)F)c1 [Flutamide (Eulexin)] | 0.599 | 0.626 | 0.147 | 0.0928 | 0.0103 | -0.0414 | 0.15 | 0.123 | 0.105 | 0.0519 | 0.122 | 0.106 | 0.0768 | -0.0242 | -0.044 | 0.0232 | 0.0258 | -0.0163 | 0.105 | 0.202 | 0.26 | 0.327 | 0.175 | 0.211 | 0.291 | 0.385 | 0.611 | 0.616 | 0.649 | 0.663 | 0.534 | 0.562
CCN[C@H]1C[C@H](C)S(=O)(=O)c2sc(S(N)(=O)=O)cc21 [Dorzolamide HCL] | 0.389 | 0.37 | -0.0781 | -0.0488 | -0.0257 | 0.0748 | 0.15 | 0.182 | 0.141 | 0.205 | -0.103 | -0.133 | -0.166 | -0.25 | -0.0335 | -0.0982 | -0.134 | -0.179 | -0.0513 | -0.0344 | -0.00192 | 0.152 | 0.0973 | 0.164 | 0.191 | 0.279 | 0.311 | 0.443 | 0.471 | 0.489 | 0.267 | 0.375
O=C1c2ccccc2C(=O)c2c(NCCc3ccc(O)cc3)ccc(NCCc3ccc(O)cc3)c21 | 0.433 | 0.44 | -0.0815 | -0.112 | -0.157 | -0.425 | -0.127 | -0.129 | -0.138 | -0.403 | -0.237 | -0.358 | -0.539 | -0.808 | -0.77 | -0.807 | -0.893 | -1.08 | -0.127 | -0.0794 | -0.054 | -0.0701 | -0.11 | -0.0952 | -0.0582 | 0.044 | 0.317 | 0.429 | 0.456 | 0.479 | 0.329 | 0.437
CC/C(=C(\c1ccccc1)c1ccc(OCCN(C)C)cc1)c1ccccc1 [Tamoxifen Citrate (Nolvadex)] | 0.788 | 0.802 | 0.0699 | 0.0582 | -0.0313 | -0.0576 | 0.106 | 0.0715 | -0.0226 | 0.0641 | 0.0612 | 0.0931 | 0.0782 | -0.0872 | 0.551 | 0.381 | 0.352 | 0.322 | 0.0801 | 0.126 | 0.2 | 0.206 | 0.075 | 0.103 | 0.172 | 0.27 | 0.602 | 0.651 | 0.667 | 0.656 | 0.78 | 0.78
O=C(/C=C/C#Cc1cccc(NS(=O)(=O)c2ccccc2)c1)NO [Oxamflatin] | 0.691 | 0.686 | 0.0723 | 0.054 | 0.00482 | -0.0197 | 0.851 | 0.808 | 0.766 | 0.702 | 0.0849 | 0.0278 | 0.0468 | 0.0353 | 0.675 | 0.482 | 0.435 | 0.389 | -0.0134 | 0.0236 | 0.0539 | 0.158 | 0.941 | 0.947 | 0.958 | 0.96 | 0.518 | 0.564 | 0.59 | 0.607 | 0.726 | 0.683
